SMILES strings stand for the structures. Compounds without any hit were thinned out: in the full panel of roughly 83,000, 20% have a hit.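 In brief: 96-well plates, 48 h treatment, single concentration, percent growth endpoint.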 Unmarked numbers belong to inactive results. The source made the active and inactive calls. Rule for the calls: active = growth percent below 10; inactive = the rest.

Test systems include NCI-H23 lung; NCI-H226 lung; NCI-H322M lung; HOP-62 NSCLC; NCI-H460 lung; HOP-92 NSCLC; NCI-H522 lung; A549/ATCC NSCLC; 786-0 renal; COLO 205 colon.
What all share (assay): NCI-60 one-dose screen, 48 h (100 = growth as untreated, 0 = no growth, -100 = all killed)
What all share (details): 10 µM unless noted

As to `Ic1ccc(OCCCCn2ccnc2)cc1`, the growth was 66.6% with NCI-H23 lung; 80.5% with NCI-H226 lung; 85.3% in the assay on NCI-H322M lung; 72.3% in the assay with HOP-62 NSCLC; 92.5% in the assay with NCI-H460 lung; 34.7% in the assay with HOP-92 NSCLC. The growth with NCI-H522 lung was 67.4%; with A549/ATCC NSCLC, 78.1%; in the assay on 786-0 renal, 83.7%; with COLO 205 colon, 29.3%.
On to `N#Cc1c(-c2ccccc2)[nH]c2ncc(-c3ccccc3)n2c1=O`, for which the growth in the assay with NCI-H23 lung was 76.9%; in the assay on NCI-H226 lung, 86.3%; in the assay on NCI-H322M lung, 88.6%; with HOP-62 NSCLC it was 75.6%; in the assay with NCI-H460 lung it was 91.1%; in the assay with HOP-92 NSCLC it was 80.7%. Also, the growth was 76.9% in the assay on NCI-H522 lung, 90.6% in the assay on A549/ATCC NSCLC, 92.3% in the assay on 786-0 renal and 94.7% in the assay on COLO 205 colon.
Take `CCCCCN1C(=O)/C(=c2\sc3n(c2=O)C2C(NN=3)N(CC)C(=O)N2CC)c2ccccc21` (centres undefined): the growth with NCI-H23 lung was 12.1%; in the assay on NCI-H226 lung, 9.26% (active); in the assay with NCI-H322M lung, 21.2%; in the assay with HOP-62 NSCLC, 9.45% (active); in the assay with NCI-H460 lung, -74.6% (active); with HOP-92 NSCLC, 3.79% (active). Further, the growth in the assay with NCI-H522 lung was -28% (active); with A549/ATCC NSCLC, -85% (active); in the assay with 786-0 renal, -61.6% (active); in the assay with COLO 205 colon it was 0.959% (active).
In the case of `O=C(Nc1nc(-c2ccc(Cl)cc2)nc2c1sc(=S)n2-c1ccccc1)C(F)(F)F`, the growth in the assay with NCI-H23 lung is 49.2%; with NCI-H226 lung it was 23.7%; in the assay with NCI-H322M lung, 49.4%; in the assay on HOP-62 NSCLC, 9.09% (active); in the assay on NCI-H460 lung it was 13.6%; in the assay on HOP-92 NSCLC it was -4.79% (active). The growth is 25.2% with NCI-H522 lung, 19.5% with A549/ATCC NSCLC, -72.1% (active) in the assay with 786-0 renal and 21% in the assay on COLO 205 colon.
Take `N#Cc1c(-c2ccc(Cl)cc2)nc(NN2C(=O)c3ccccc3C2=O)nc1N1CCOCC1`: the growth in the assay with NCI-H23 lung was 97.2%; with NCI-H226 lung it was 99.9%; in the assay with NCI-H322M lung, 111%; with HOP-62 NSCLC, 97.9%; in the assay on NCI-H460 lung it was 106%; in the assay on HOP-92 NSCLC, 99.8%. Besides, the growth with NCI-H522 lung was 97.5%; with A549/ATCC NSCLC, 107%; in the assay with 786-0 renal, 99.8%; in the assay with COLO 205 colon, 110%.
As for `O=C(Nc1ccc(Oc2cccc(Cl)c2)c(Cl)c1)c1cccnc1`, the growth was 47.9% with NCI-H23 lung; 54.3% in the assay on NCI-H226 lung; 47.1% in the assay with NCI-H322M lung; 38% in the assay on HOP-62 NSCLC; 22.2% in the assay on NCI-H460 lung; 61.3% with HOP-92 NSCLC. In addition, the growth with NCI-H522 lung was 27.3%; in the assay with A549/ATCC NSCLC it was 36.8%; in the assay with 786-0 renal it was 39.2%; with COLO 205 colon, 15.4%.
`CCC1=C[C@@H]2C[C@]3(C(=O)OC)c4[nH]c5ccccc5c4CC[N@+](CC(=O)Nc4cc5c(cc4OC)N(C)[C@H]4[C@@](O)(C(=O)OC)[C@H](OC(C)=O)[C@]6(CC)C=CCN7CC[C@]54[C@@H]76)(C2)[C@H]13`: the growth in the assay on NCI-H23 lung was 104%; in the assay with NCI-H226 lung, 98.7%; with NCI-H322M lung, 102%; with HOP-62 NSCLC, 99.5%; in the assay on NCI-H460 lung, 109%; with HOP-92 NSCLC it was 88%. For the same molecule, the growth with NCI-H522 lung is 92.4%; in the assay on A549/ATCC NSCLC it was 100%; in the assay on 786-0 renal, 99.1%; in the assay on COLO 205 colon it was 104%.
Turning to `COC1=CC(c2ccc[nH]2)=N/C1=C\c1[nH]c(C)c(CC(=O)OCc2ccccc2)c1CCC(=O)OCc1ccccc1`, the growth with NCI-H23 lung was -12.6% (active); in the assay on NCI-H226 lung it was -12.8% (active); in the assay on NCI-H322M lung, 34.7%; in the assay with HOP-62 NSCLC, -22.2% (active); in the assay on NCI-H460 lung, 12.2%; with HOP-92 NSCLC, -26.1% (active). Moreover, the growth in the assay with NCI-H522 lung was -48.5% (active); in the assay on A549/ATCC NSCLC, 5.29% (active); in the assay on 786-0 renal it was -56.2% (active); in the assay on COLO 205 colon, -45.6% (active).
Consider `CNc1nnc2n(-c3ccccc3)c(=O)c3cnn(-c4ccccc4)c3n12`, for which the growth with NCI-H23 lung is 95.8%; in the assay on NCI-H226 lung, 93.6%; with NCI-H322M lung it was 100%; with HOP-62 NSCLC, 64.7%; in the assay with NCI-H460 lung, 106%; in the assay with HOP-92 NSCLC, 78.3%. The growth was 41.8% in the assay with NCI-H522 lung, 64.4% in the assay with A549/ATCC NSCLC, 74.7% with 786-0 renal and 84.7% in the assay on COLO 205 colon.
In the case of `O=C1c2c(c3c4ccccc4[nH]c3c3ccc4ccccc4c23)C(=O)N1CCN1CCNCC1`, the growth was 72.4% in the assay on NCI-H23 lung; 76% with NCI-H226 lung; 89.2% in the assay with NCI-H322M lung; 61.3% in the assay on HOP-62 NSCLC; -69.2% (active) with NCI-H460 lung; 78.3% in the assay with HOP-92 NSCLC. In addition, the growth in the assay on NCI-H522 lung is 66.2%; with A549/ATCC NSCLC, -21% (active); in the assay with 786-0 renal it was 79.7%; with COLO 205 colon, 79.1%.
`O=C(CSc1nc2ccc([N+](=O)[O-])cc2[nH]1)Nc1ccc([N+](=O)[O-])cc1`: the growth in the assay on NCI-H23 lung was 0.139% (active); in the assay on NCI-H226 lung, 6.55% (active); in the assay on NCI-H322M lung it was 43.9%; with HOP-62 NSCLC, 36.2%; with NCI-H460 lung, 15.4%; with HOP-92 NSCLC, -26.8% (active). For the same molecule, the growth was -3.09% (active) in the assay on NCI-H522 lung, 24.4% with A549/ATCC NSCLC, 24.1% in the assay on 786-0 renal and 21.4% in the assay on COLO 205 colon.
In the case of `COc1cccc(CNc2ccc3ncnc(Nc4ccc(F)c(Cl)c4)c3c2)c1`, the growth is 69.6% with NCI-H23 lung; 71.4% with NCI-H226 lung; 34.1% in the assay with NCI-H322M lung; 82.5% with HOP-62 NSCLC; 78% in the assay with NCI-H460 lung; 18.6% in the assay on NCI-H522 lung. In addition, the growth in the assay on A549/ATCC NSCLC was 53.1%; in the assay on 786-0 renal, 71.2%; in the assay with COLO 205 colon it was 91.3%.
As for `CC(=O)n1nc(C(=O)OC(C)(C)c2ccccc2)c2ccccc21`, the growth was 94.2% in the assay with NCI-H23 lung; 85.7% in the assay on NCI-H226 lung; 87.9% in the assay with NCI-H322M lung; 97.3% with HOP-62 NSCLC; 100% with NCI-H460 lung; 94.1% in the assay with HOP-92 NSCLC. In addition, the growth in the assay on NCI-H522 lung was 85.5%; in the assay with A549/ATCC NSCLC, 91.8%; in the assay with 786-0 renal it was 96.8%; with COLO 205 colon, 107%.

For the origin of these results see PubChem BioAssay (NCI).
